# Reference: the supplement of paper PMC11482750
# ± gives the standard deviation of the averaged measurements.
# Compound: CCC/C=C/C=O [trans-2-hexenal]
# Assay: control-subtracted net OSN firing rate; higher = stronger neuronal activation
# Details: odorant dilution (vol/vol): 1/100
# Method: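 Single sensillum recordings from olfactory sensory neurons. The neurons sit in the maxillary palp or antennal sensilla of D. melanogaster (wild type, mutants, or at1 empty-neuron lines expressing Or42a homologs or the A181D S307P mutant) and of four Scaptomyza species. Each odorant was given as a 1 s pulse from 20 µl loaded on filter paper at 1:100 vol/vol, diluted in mineral oil (γ-hexalactone in DMSO). Spikes were counted in a 0.5 s window starting 0.2 s after onset, background was subtracted, the count was doubled, and the mean solvent-control response was subtracted.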
row,Target,control-subtracted net OSN firing rate [spikes/s]
1,Canton-S (D. melanogaster) pb3b,-0.833 ± 5.7
2,S. pallida pb3b-like,-10 ± 14
3,S. hsui pb2b-like,15 ± 15
4,S. montana pb3b-like,8.33 ± 8.7
5,"Or67dGal4, UAS-Sfla Or42a2 at1",3.14 ± 12
6,S. hsui pb1b-like,-16.3 ± 10
7,S. hsui pb3a-like,147 ± 24
8,S. hsui pb2a-like,10 ± 12
9,Canton-S (D. melanogaster) pb1a,124 ± 31
10,S. flava pb3a-like,-3.33 ± 9.6
11,S. montana pb3a-like,3 ± 5.5
12,S. flava pb3b-like,26 ± 42
13,Canton-S (D. melanogaster) pb2b,0.857 ± 11
14,S. hsui pb3b-like,-5 ± 4.2
15,S. flava pb1b-like,-17.7 ± 8.2
16,S. flava pb2b-like,15 ± 14
17,S. montana pb2b-like,5.67 ± 5.1
18,Canton-S (D. melanogaster) pb3a,0.167 ± 5.6

row,Target,control-subtracted net OSN firing rate [spikes/s]
1,"Or67dGal4, UAS-Sfla Or42a4 at1",179 ± 43
2,"Or67dGal4, UAS-Spal Or42a at1",205 ± 10
3,S. pallida pb3a-like,109 ± 24
4,S. montana pb1b-like,-11.3 ± 8.9
5,S. pallida pb1b-like,-6.67 ± 7.2
6,"Or67dGal4, UAS-Sfla Or42a3 at1",144 ± 32
7,Canton-S (D. melanogaster) pb1b,-5.33 ± 9
8,S. pallida pb2a-like,8.33 ± 6
9,S. flava pb2a-like,1.67 ± 6.6
10,"Or67dGal4, UAS-Dmel Or42a at1",110 ± 52
11,S. pallida pb2b-like,6.67 ± 10
12,S. pallida pb1a-like,103 ± 25
13,Canton-S (D. melanogaster) pb2a,4.86 ± 9.6
14,S. flava pb1a-like,152 ± 26
15,S. montana pb2a-like,1 ± 8.5
16,S. hsui pb1a-like,115 ± 18
17,S. montana pb1a-like,145 ± 34
